HP1b chromo inh: blocks HP1-beta chromodomain binding to methylated histone tails | AID 540317 | 390,000 tested, 0.56% active | P83916 | Potency, µM (top dose mostly 114 µM), inactives show top-dose activity change, negative = inhibition, hits mostly inhibitors | AlphaScreen HP1-beta / biotin-H3K9me3 peptide binding; further: potency means the concentration at half of the fitted maximal effect; nearly all actives have a fitted effect of over 70% in size
Target sequence (P83916 whole entry, looked up): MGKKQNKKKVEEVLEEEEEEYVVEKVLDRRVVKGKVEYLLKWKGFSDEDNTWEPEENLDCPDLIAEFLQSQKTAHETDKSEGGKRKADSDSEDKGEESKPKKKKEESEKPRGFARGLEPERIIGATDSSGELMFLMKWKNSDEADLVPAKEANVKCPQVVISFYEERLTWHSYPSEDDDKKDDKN
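AlphaScreen: HP1-beta (50 nM) preformed 30 min with biotin-H3(1-18)K9me3 peptide (50 nM) in PBS pH 7.4, 0.01% Tween-20. Compound added for 30 min at RT, then streptavidin donor/nickel chelate acceptor beads (10 ug/mL) for 30 min.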
JMJD2A Tudor inh: JMJD2A Tudor domain (human) inhibition; AlphaScreen JMJD2A-Tudor / H3K4me3 peptide binding; 390,000 tested, 4.4% active; AID 504339; Potency, µM (doses to about 114 µM), inactives show top-dose activity change, negative = inhibition, actives largely listed as inhibitors; further: potency means the concentration at half of the fitted maximal effect; on the % scale 0 is the no-effect control and ±100 the full control effect; nearly all actives have a fitted effect of over 50% in size
L3MBTL1 inh: blocks human L3MBTL1 | Potency, µM (highest dose often 57.1 µM), for inactives: top-dose activity, negative = inhibition, usual class: inhibitors | AID 485360 | AlphaScreen L3MBTL1–H3K9me1 peptide binding | 230,000 tested, 0.66% active | Q9Y468; further: potency means the concentration at half of the fitted maximal effect; on the % scale 0 is the no-effect control and ±100 the full control effect; nearly all actives have a fitted effect of over 60% in size
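First, the protein-peptide complex forms for 30 min at room temperature (L3MBTL1 50 nM, biotinylated H3K9me1 peptide 75 nM). Next, compounds are pin-transferred and incubated 30 min. Finally, AlphaScreen beads are added and read after 30 min.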
BAZ2B block: BAZ2B (human) inhibition | AlphaScreen BAZ2B-H3K14Ac peptide displacement | Potency, µM (highest dose often 114 µM), inactives show at the top dose activity change, negative = inhibition, actives largely listed as inhibitors | 360,000 tested, 4.4% active | AID 504333; further: potency means the concentration at half of the fitted maximal effect; on the % scale 0 is the no-effect control and ±100 the full control effect; nearly all actives have a fitted effect of over 60% in size
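Inhibition is scored as reduced AlphaScreen emission. The BAZ2B/b-H3(5-23)K14Ac complex (50 nM each) in PBS pH 7.4, 0.01% Tween-20 meets compound (up to 110 uM) for 30 min at RT before bead addition.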
PI5P4Ka inh: inhibitors of human PI5P4K alpha. P48426. PI5P4Kalpha enzyme, ADP-Glo luminescence, 60 min; hits give low values. max response, %. 330,000 tested, 1.2% active. AID 652105; active means max response of -50% or lower; inconclusive means between -30% and -50%; inactive means -30% or higher; further: value at the top dose of about 77 µM; on the % scale 0 is the no-effect control and ±100 the full control effect
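Single end-point luminescence (ADP-Glo) quantified ADP from PI5P4Kalpha turnover; ATP 5 microM final, 1 h at RT, 0.1% CHAPS and 0.28 mM EGTA in HEPES pH 7.4.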
G9a inh: G9a (human) methyltransferase inhibition; Q96KQ7; G9a H3K9 monomethylation, AlphaScreen, 2 h; Potency, µM (top dose mostly 102 µM), without a hit: at the top dose activity, negative = inhibition, usual class: inhibitors; 350,000 tested, 8.8% active; AID 504332; further: potency means the concentration at half of the fitted maximal effect; on the % scale 0 is the no-effect control and ±100 the full control effect; nearly all actives have a fitted effect of over 75% in size
Target sequence (Q96KQ7 913-1193 limits assumed): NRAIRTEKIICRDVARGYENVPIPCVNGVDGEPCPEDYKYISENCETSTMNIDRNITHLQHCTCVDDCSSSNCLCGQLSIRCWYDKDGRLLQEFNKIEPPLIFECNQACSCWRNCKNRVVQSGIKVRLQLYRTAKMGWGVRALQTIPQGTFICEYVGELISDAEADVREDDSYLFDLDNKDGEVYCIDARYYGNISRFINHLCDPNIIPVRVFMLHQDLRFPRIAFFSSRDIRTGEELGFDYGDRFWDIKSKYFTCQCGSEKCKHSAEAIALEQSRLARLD
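G9a (20 nM) was preincubated 15 min with compound, then reacted 2 h at room temperature with 500 nM biotin-H3K9 peptide and 20 µM SAM. Monomethyl-H3K9 detected by AlphaScreen using anti-H3K9me1 antibody.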
* hit, by the source's call; ? = inconclusive; · = no result shown; ! = repeats disagree; [ ] = dose if it differs, or a comment. In the library only some 11% were active in any assay of this set; here they are far more common. Unless noted, the call rests on the fitted dose curve; in most records, active means well fitted inhibition curve with a large enough effect; inconclusive means small, poorly fitted or top-dose-only effect; inactive means no such curve, though single readings can be large or run the other way.

SMILES	HP1b chromo inh	JMJD2A Tudor inh	L3MBTL1 inh	BAZ2B block	PI5P4Ka inh	G9a inh
NC(CS)C(=O)O (stereo not given)	·	·	·	·	·	15.8µM*
O=C1CCn2c1c(O)c1ccccc1c2=O	-14.1%	35.5µM*	·	·	9.0	·
COc1ccc(CNC(=O)CN(c2cc(C(F)(F)F)ccc2Cl)S(C)(=O)=O)cc1	5.9%	-12.5%	·	5.6%	·	-10.0%[59 µM]
CC(C)=CCC/C(C)=C/CNC(=O)C[C@H]1C[C@H](C(=O)N2CCOCC2)[C@@]2(C)c3[nH]c4cc(-c5ccco5)ccc4c3CCN2C1=O	?	39.8µM*	?	·	19.8	·
O=C(Nc1ccccc1Cl)C1CCN(c2nc3ccccc3nc2C(F)(F)F)CC1	21.1%	-5.5%	·	0.9%	·	1.5%[59 µM]
Cc1c(NC(=S)N/N=C/C=C/c2ccc([N+](=O)[O-])cc2)c(=O)n(-c2ccccc2)n1C	-7.9%	-17.5%	-3.7%	-9.1%	-1.7	0.2%[59 µM]
COc1ccccc1CNC(=O)c1ccc(NS(=O)(=O)c2cccs2)cc1	43.0%	-1.1%	·	5.0%	-11.0	20.5%
Cc1ccc(NC(=O)C(=O)NNC(=O)c2cccs2)cc1	38.4%	-8.8%	15.1%	-24.0%	-4.2	3.98µM*
C=CCOc1ccc(C(=O)Nc2ccccc2C(=O)NCc2cccnc2)cc1	8.0%	-18.6%	·	-11.6%	-7.9	70.8µM*
COC(=O)c1sccc1S(=O)(=O)N(CC(=O)Nc1cc(C)cc(C)c1)c1ccc(Cl)cc1	23.6%	-23.7%	·	-1.0%	·	50.2%[59 µM]
COc1cc2c(cc1OC)C1=C(C#N)CN(C3CCCCC3)CN1CC2	13.7%	?	-1.2%	?	2.6	44.7µM*
O=C(Nc1nc2c(F)cccc2s1)c1ccco1	43.9%	0.7%	10.8%	-4.2%	-3.6	22.3%
Cc1c(C(=O)Nc2cccc(C(F)(F)F)c2)sc2nc3n(c(=O)c12)CCCC3	42.8%	-14.1%	·	-1.3%	·	3.55µM*
CC(C)Cn1c(=O)c2ccccc2n2c(CCC(=O)N3CCN(c4ccccc4F)CC3)nnc12	40.1%	-10.9%	·	-8.7%	·	10.2%[59 µM]
C#CCOCCOCCOCCNc1nc(N2CCN(C(=O)CCCCCCCCCCNC(=O)[C@H]([C@@H](C)CC)n3cc(CCCCN=C(N)N)nn3)CC2)nc(N2CCN(C(=O)CCCCCCCCCCNC(=O)[C@H]([C@@H](C)CC)n3cc(CCCCN=C(N)N)nn3)CC2)n1	·	·	-6.7%	50.1µM*	·	-8.6%[2.33 µM]
C#CCOCCOCCOCCNc1nc(N2CCN(C(=O)CCCCCCCCCCNC(=O)[C@H]([C@@H](C)CC)n3cc(CCCCCN)nn3)CC2)nc(N2CCN(C(=O)CCCCCCCCCCNC(=O)[C@H]([C@@H](C)CC)n3cc(CCCCN=C(N)N)nn3)CC2)n1	·	·	-11.1%	56.2µM*	·	14.1%[2.33 µM]
S=c1[nH]nc(Cc2cccs2)n1-c1ccccc1Cl	40.2%	14.1µM*	3.4%	1.4%	-26.9	2.24µM*
COc1ccccc1C=NN=C(NN=Cc1ccccc1OC)NN=Cc1ccccc1OC	79.4µM*	?	·	·	9.2	·
Fc1ccccc1/C=N/N1CCN(Cc2ccccc2Cl)CC1	-17.1%	50.1µM*	-1.5%[2.29 µM]	50.1µM*	22.0	22.0%[0.501 µM]
COc1ccc(C2=C(O)C(C)N(c3ccccc3)C2=N)cc1OC (stereo not given)	30.1%	-14.5%	5.5%	-4.6%	·	-21.1%
Cn1c(=O)oc2cc(S(=O)(=O)CCC(=O)N3CCN(c4cccc(Cl)c4)CC3)ccc21	62.8%	4.9%	·	8.2%[57.1 µM]	·	-3.6%[59 µM]
CCOc1ccccc1NC(=O)CN1CCN(Cc2ccccc2)CC1	30.2%	-12.1%	·	1.1%	7.9	16.4%
CCOc1ccc(N=C(C)c2ccccc2O)cc1	23.9%	-15.8%	-11.8%	-35.4%	3.1	?
COc1ccc(CCN2C(=O)c3[nH]nc(-c4ccccc4O)c3C2c2ccccc2)cc1 (stereo not given)	33.4%	-14.2%	·	-16.9%	·	3.7%[59 µM]
CCc1cc2c(nc1CC)CCN(CC/C(C)=N/OC[C@H]1O[C@H](c3ccccc3)C=C[C@@H]1Oc1ccc(OC)cc1)C2	·	·	-0.5%	?	·	44.7µM*
SMILES	HP1b chromo inh	JMJD2A Tudor inh	L3MBTL1 inh	BAZ2B block	PI5P4Ka inh	G9a inh
CCCCNC(=O)CCCn1c(=O)c2ccccc2n(Cc2ccccc2C)c1=O	38.0%	2.4%	·	3.7%	·	7.6%[59 µM]
CC(=O)OCC(NC(=O)C(COCc1ccccc1)NC(=O)OC(C)(C)C)C1OC(n2ccc(=O)[nH]c2=O)C(OC(C)=O)C1OC(C)=O (stereo not given)	2.6%	-13.8%	·	·	·	·
CCOC(=O)C1CCCN(C(=O)CCc2nnc(-c3ccc(C(C)=O)s3)o2)C1 (stereo not given)	46.4%	-15.1%	·	20.8%[57.1 µM]	13.0	35.5µM*
O=C1C2CCCN2C(c2ccc(Br)cc2)N1c1ccc(F)cc1 (stereo not given)	51.8%	-7.1%	·	5.9%	3.3	4.7%
COc1ccc(C2(C)NC(=O)N(CC(=O)Nc3c(C)n(C)n(-c4ccccc4)c3=O)C2=O)cc1 (stereo not given)	16.9%	4.1%	2.7%	-1.7%	-3.2	56.2µM*
O=C(O)c1ccc(Nc2nc(-c3ccc([N+](=O)[O-])cc3)nc3ccccc23)cc1	-7.9%	?	·	50.1µM*	0.3	7.1%
Cc1ccc(OCC(=O)N2CCN(C(=O)CCC3CCCC3)CC2)cc1	18.6%	-3.6%	·	9.3%	14.4	5.1%[59 µM]
CCc1ccc(NC(=O)CSc2nnc(-c3cc4occc4n3C)n2-c2ccccc2C)cc1	20.2%	-32.3%	·	-28.8%	·	-40.2%[59 µM]
CCC(=O)Nc1nc(C)c(-c2csc(Nc3ccccn3)n2)s1	-15.6%	?	-13.3%	39.8µM*	1.3	39.8µM*
CC1=C(C(=O)OCc2ccc([N+](=O)[O-])cc2)N2C(=O)C(NC(=O)Cc3ccccc3)C2SC1 (stereo not given)	31.6%	4.3%	-11.0%	-4.9%	2.8	?
Cc1ccc(F)c(C2C3C=CCC(c4ccccc4)C3C(=O)N2Cc2ccccc2)c1 (stereo not given)	4.6%	-12.4%	·	·	·	·
CCc1ccc(NC(=O)N(CCCN2CCOCC2)Cc2cccs2)cc1	39.9%	-25.5%	·	11.0%	1.0	7.7%
COc1ccccc1-c1nc2n(n1)C(c1ccccc1Cl)C(C(=O)Nc1cccnc1)=C(C)N2 (stereo not given)	31.4%	-6.6%	·	1.5%	·	-39.4%[59 µM]
COc1ccc(-c2cc(C(=O)NC(Cc3cc4ccccc4[nH]3)C(=O)O)c(C)o2)cc1OC (stereo not given)	?	-35.4%	·	-30.1%	-8.7	31.6µM*
COc1cc2c(cc1OC)CN(c1nc(CN3CCCCC3)nc3sc4c(c13)CCCC4)CC2	0.1%	-34.4%	-23.3%	?	4.1	?
Cc1ccc(C(=O)O/N=C(\N)c2ccccc2)c(Cl)c1	143.6%	66.7%	·	79.4%	-16.0	144.5%
CCN(CCNC(=O)CC1Oc2ccccc2NC1=O)c1ccccc1 (stereo not given)	18.7%	-26.2%	·	-24.5%	-1.3	79.4µM*
Cc1ccccc1-n1c(-c2csc(C)c2C)n[nH]c1=S	22.3%	50.1µM*	-6.9%	-8.7%	0.9	1µM*
COc1ccc(Cl)cc1NC(=O)CN(C)C(=O)c1ccc2c(c1)OCCO2	23.8%	-8.3%	3.6%	3.8%	-1.5	39.8µM*
COc1ccc(OC)c(C2C(C(=O)c3cccs3)=C(O)C(=O)N2CCN2CCOCC2)c1 (stereo not given)	25.3%	-0.4%	·	20.0%	-0.8	44.7µM*
Oc1c(/C=N/Nc2cccc3cccnc23)ccc2ccccc12	39.5%	-22.2%	-2.3%	-1.0%	1.7	?

Compound activity deposited in PubChem by National Center for Advancing Translational Sciences (NCATS).
